Marburg entry inh = inhibitors of Marburg virus binding or cell entry; Potency, µM (titrated, usually from 37.8 µM), most hits filed as inhibitors; 300,000 compounds, 1.8% hits; Marburg virus pseudotyped entry inhibition, cell reporter; calls by dose curve; tested in HEK293 cells
HCV inhibitor = inhibitors of hepatitis C virus infection. Potency, µM (series often up to 41.8 µM), hits mostly inhibitors. 340,000 compounds, 3.4% hits. AID 651820. Huh7.5.1 HCVcc-Cre infection, luciferase reporter, 44 h; active = well fitted inhibition curve with a large enough effect; inconclusive = small, poorly fitted or top-dose-only effect, or another doubt; inactive = no such curve, though single readings can be large or run the other way
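Infectious HCV cell culture screen: compound-treated cells (1,000/well, pre-plated 4 h) are infected with HCVcc-Cre at roughly 0.5 moi and grown 44 h. Infection is quantified by luciferase signal after 15 min substrate incubation at room temperature.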
FMDV antiviral = foot and mouth disease virus antiviral activity. Potency, µM (titrated, usually from 57.9 µM), usual class: inhibitors. FMDV antiviral cell-based qHTS. 410,000 compounds, 1.2% hits; calls by dose curve; tested in HEK293T cells; note: read-out not given here; nearly all actives have a fitted effect of over 45% in size
LASV entry inh = Lassa virus entry inhibition; 300,000 compounds, 1.2% hits; Potency, µM (series often up to 37.9 µM), most hits filed as inhibitors; Lassa virus pseudotype entry inhibition, cell reporter; calls by dose curve; tested in HEK293 cells; note: nearly all actives have a fitted effect of over 50% in size
HCMV antiviral = blocks human cytomegalovirus replication | HFF cells, HCMV-luciferase reporter, 72 h; active compounds read low | activity change, negative = inhibition, % at 57.5 µM | 410,000 compounds, 4.5% hits | AID 1259415; in the data active = activity change below about -60%; inconclusive = no clear call, values can overlap the other calls; inactive = above about -39%
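After 16 h attachment at 37C, HFF cells received test compound and HCMV-luciferase (1 PFU/cell); reporter luminescence read 72 h later, data normalized against buffer-only and known inhibitor Salinomycin.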
A number is an active result; 0 = inactive; ? = inconclusive; - = no result given. Only some compounds are listed: those with a hit (about 7.9% of all), similar ones and a draw of the others.

SMILES	Marburg entry inh	HCV inhibitor	FMDV antiviral	LASV entry inh	HCMV antiviral
O=C(Nc1ccc(-c2cc(C(F)(F)F)nn2-c2ccccc2)cc1)c1cccc(F)c1	?	-	0	?	-94.7
COc1ccc(-c2nc(SCC(=O)NCCCc3ccccc3)n[nH]2)cc1	-	-	0	?	-66.7
CNS(=O)(=O)c1cccc(C(=O)OCC(=O)NC(C)CCc2ccccc2)c1 (configuration not stated)	-	0	0	-	0
Cc1cccc(N(C(=O)CCC(=O)Nc2nccs2)C(C(=O)NC(C)(C)C)c2ccc(O)cc2)c1 (configuration not stated)	2.82µM	0	0	?	0
CC(=O)c1ccc(NC(=O)Nc2ccc3c(c2)nc(C)n3C)cc1	?	0	0	0	0
O=C(NC(=S)Nc1cccnc1)c1cccc(Br)c1	?	0	0	0	0
N[C@@H](Cc1ccc(Oc2ccc(O)cc2)cc1)C(=O)O	0	-	-	-	-
COc1ccc(-c2cn3cccnc3n2)cc1NC(=O)Nc1cc(C)ccc1C	?	-	0	?	-69
COc1cccc(-n2c(SCC(N)=O)nc3c(oc4ccccc43)c2=O)c1	0	-	0	-	0
COc1ccc(Nc2nnc(-c3ccc(C)c(S(=O)(=O)N4CCN(C)CC4)c3)c3ccccc23)cc1	0	-	0	0	-99
COC(=O)[C@@]1(Cc2ccc(OC)cc2)[C@H]2c3cc(C(=O)N(C)C)n(Cc4ccc(OC(F)(F)F)cc4)c3C[C@H]2CN1C(=O)c1ccccc1	9.2µM	?	0	?	-
CC(C)(C)NC(=O)C(c1c[nH]c2ccccc12)N(C(=O)Cn1nnc(-c2ccc(F)cc2)n1)c1cccc(O)c1 (configuration not stated)	11µM	10µM	?	?	0
Fc1ccccc1-c1noc2nc(Oc3cccc(N4CCOCC4)c3)ccc12	-	-	-	-	0
CN(Cc1c(F)cccc1Cl)C(=O)CNC(=O)c1cccs1	-	0	0	-	0
CC(C)(C)C(=O)Nc1ccc(S(=O)(=O)N2CCC(c3nc4ccccc4[nH]3)CC2)cc1	0	0	0	?	0
COCCN(C(=O)CCC(=O)Nc1nccs1)C(C(=O)NC(C)(C)C)c1ccc(F)cc1 (configuration not stated)	0	0	0	0	0
COc1ccc(Nc2sc(C(=O)c3ccc(Cl)cc3)c(N)c2C(=O)Nc2ccccc2OC)cc1	?	?	0	0	?
Oc1ccc(/C(Cc2ccccn2)=N\Nc2ccccc2)c(O)c1	8.9µM	0	?	?	0
Oc1ccccc1N1CCN(CC(O)COC2CCCc3ccccc32)CC1 (configuration not stated)	-	0	0	-	0
Cc1cccc(CN2C[C@]34CC[C@@H](C[C@@H]3S2(=O)=O)O4)c1	-	7.08µM	0	-	0
CCn1c(-c2ccc(-c3ccccc3)cc2)c[nH]c1=S	0	10µM	0	?	0
Nc1c(Cl)cc(-c2csc(N3CCCC3c3nc4cc(Cl)c(Cl)cc4n3CCCO)n2)cc1Cl (configuration not stated)	-	2µM	0	-	0
CN(C(=O)c1ccccc1Br)C1CCS(=O)(=O)C1 (configuration not stated)	0	0	0	0	0
CCOC(=O)c1cnc2ccc(Cl)cc2c1Nc1ccc(N2CCOCC2)cc1	0	-	22µM	?	0
CCCCN(C)CCNC(=S)Nc1ccc2nc(N3CCN(CC)CC3)cc(C)c2c1	?	?	0	7.1µM	0
SMILES	Marburg entry inh	HCV inhibitor	FMDV antiviral	LASV entry inh	HCMV antiviral
CCOC(=O)C1(CCOc2ccccc2)CCN(Cc2cccc(OC)c2)CC1	-	11µM	0	-	0
CCOC(=O)NN=C1C[C@@H](O)[C@@H](O)[C@@H]2[C@H]3C(=O)N(c4ccc(F)cc4F)C(=O)[C@@H]3CC[C@H]12	0	-	-	?	-
COC(=O)C1=CN(c2cccc(C(F)(F)F)c2)C=C(C(=O)OC)C1c1ccc(O)c(OC)c1	-	?	0	-	0
COc1ccc(Nc2nnc(-c3ccc(C)c(S(=O)(=O)N4CCOCC4)c3)c3ccccc23)cc1	-	-	0	?	-99
Cc1nc2nncn2c(N2CCN(c3ccccc3)CC2)c1C	0	-	0	0	-74
Cc1cc(NC(=O)Cn2nnc3sc4c(c3c2=O)CCC(C(C)(C)C)C4)no1 (configuration not stated)	0	11.2µM	0	0	?
COc1cccc(NC(=O)c2sc(-n3nc(C)c(Cc4ccccc4Cl)c3C)nc2C)c1	0	-	?	0	0
Cc1ccc2nc(-c3ccc(O)cc3)c(Nc3ccc4c(c3)OCCO4)n2c1	0	0	0	0	0
O=c1[nH]c2ccccc2n1CCCSCCCn1c(=O)[nH]c2ccccc21	?	?	20µM	?	-66
COc1ccc(N2CCN(c3c4c(nc5nncn35)CCC4)CC2)cc1	?	-	?	0	-70
